In all, about 5,500 compounds went through this assay and about 2,000 (36%) were called active. About 18% were inconclusive and are not listed. Cut-off read from the data, not from the text of the source: active = normalized growth mostly below about 0.91 (no sharp cut-off); inconclusive = no clear call, values can overlap the other calls; inactive = mostly above about 0.92. This is one part of the list.
Assay: chemical genetic growth profiling, strain panel (AID 1159580);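 note: tested at 20 µM; growth read once vehicle control cultures reached saturation at 30 °C; 1 = growth at the plate median or of vehicle wells; lower values mean less growth of the strain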
Settings: S. cerevisiae deletion strains, growth OD

Measured: normalized growth

O=C1c2ccccc2C(=O)c2c(O)c(O)cc(O)c21
active: locus YAL021C, strain ccr4, hits give low values 0.105 | locus YAL026C, strain drs2, hits give low values 0.209 | locus YAL030W, strain snc1, hits give low values 0.471 | locus YBL061C, strain skt5, hits give low values 0.403 | locus YBR009C, strain hhf1, hits give low values 0.415 | locus YBR023C, strain chs3, hits give low values 0.35 | locus YBR171W, strain sec66, hits give low values 0.541 | locus YBR231C, strain swc5, hits give low values 0.228 | locus YBR279W, strain paf1, hits give low values 0.478 | locus YCL011C, strain gbp2, hits give low values 0.436 | locus YCL016C, strain dcc1, hits give low values 0.492 | locus YCL061C, strain MRC1, hits give low values 0.503 | locus YCL069W, strain vba3, hits give low values 0.426 | locus YCR088W, strain abp1, hits give low values 0.548 | locus YDL005C, strain med2, hits give low values 0.114 | locus YDL040C, strain nat1, hits give low values 0.639 | locus YDR001C, strain nth1, hits give low values 0.583 | locus YDR069C, strain doa4, hits give low values 0.22 | locus YDR137W, strain rgp1, hits give low values 0.136 | locus YDR159W, strain sac3, hits give low values 0.475 | locus YDR195W, strain ref2 0.766 | locus YDR297W, strain sur2, hits give low values 0.47 | locus YDR334W, strain swr1, hits give low values 0.206 | locus YDR335W, strain msn5, hits give low values 0.386 | locus YDR392W, strain spt3, hits give low values 0.164 | locus YEL003W, strain gim4, hits give low values 0.392 | locus YEL037C, strain rad23, hits give low values 0.421 | locus YEL061C, strain CIN8 (second series), hits give low values 0.494 | locus YER015W, strain faa2, hits give low values 0.323 | locus YER016W, strain bim1, hits give low values 0.505 | locus YER111C, strain swi4, hits give low values 0.223 | locus YER155C, strain BEM2 (second series), hits give low values 0.248 | locus YFR010W, strain ubp6, hits give low values 0.412 | locus YGL167C, strain pmr1, hits give low values 0.212 | locus YGL173C, strain kem1, hits give low values 0.193 | locus YGL227W, strain vid30, hits give low values 0.627 | locus YGL240W, strain doc1, hits give low values 0.383 | locus YGL253W, strain hxk2, hits give low values 0.262 | locus YHR013C, strain ard1, hits give low values 0.293 | locus YHR027C, strain rpn1, hits give low values 0.268 | locus YHR030C, strain SLT2, hits give low values 0.183 | locus YHR079C, strain IRE1, hits give low values 0.202 | locus YHR142W, strain chs7, hits give low values 0.242 | locus YJL092W, strain hpr5, hits give low values 0.529 | locus YJL095W, strain BCK1 (second series), hits give low values 0.121 | locus YJL095W, strain BCK1, hits give low values 0.192 | locus YJL115W, strain asf1, hits give low values 0.431 | locus YJL129C, strain trk1, hits give low values 0.396 | locus YJL154C, strain vps35, hits give low values 0.489 | locus YJL164C, strain tpk1, hits give low values 0.339 | locus YJL166W, strain qcr8, hits give low values 0.327 | locus YJL187C, strain SWE1, hits give low values 0.434 | locus YJR066W, strain TOR1, hits give low values 0.174 | locus YKL160W, strain elf1, hits give low values 0.507 | locus YKR026C, strain gcn3, hits give low values 0.665 | locus YKR091W, strain srl3, hits give low values 0.648 | locus YLL001W, strain dnm1, hits give low values 0.39 | locus YLL026W, hits give low values 0.444 | locus YLL041C, strain sdh2, hits give low values 0.584 | locus YLR027C, strain aat2, hits give low values 0.435 | locus YLR113W, strain HOG1, hits give low values 0.199 | locus YLR221C, strain rsa3, hits give low values 0.414 | locus YLR258W, strain gsy2, hits give low values 0.455 | locus YLR262C, strain YPT6 (second series), hits give low values 0.141 | locus YLR320W, strain mms22, hits give low values 0.266 | locus YLR342W, strain FKS1, hits give low values 0.443 | locus YLR357W, strain rsc2, hits give low values 0.534 | locus YLR370C, strain arc18, hits give low values 0.293 | locus YLR384C, strain iki3, hits give low values 0.401 | locus YML120C, strain ndi1, hits give low values 0.334 | locus YMR058W, strain fet3, hits give low values 0.33 | locus YMR125W, strain sto1, hits give low values 0.699 | locus YMR129W, hits give low values 0.557 | locus YMR205C, strain PFK2, hits give low values 0.356 | locus YMR231W, strain pep5, hits give low values 0.296 | locus YNL071W, strain lat1, hits give low values 0.306 | locus YNL183C, strain NPR1, hits give low values 0.159 | locus YNL209W, strain ssb2, hits give low values 0.252 | locus YNL248C, strain rpa49, hits give low values 0.336 | locus YNL322C, strain KRE1 (second series), hits give low values 0.424 | locus YNR049C, strain mso1, hits give low values 0.489 | locus YOR001W, strain rrp6, hits give low values 0.446 | locus YOR070C, strain gyp1, hits give low values 0.439 | locus YOR080W, strain dia2, hits give low values 0.435 | locus YOR083W, strain WHI5, hits give low values 0.399 | locus YOR106W, strain vam3, hits give low values 0.193 | locus YOR231W, strain MKK1, hits give low values 0.197 | locus YOR265W, strain rbl2, hits give low values 0.447 | locus YOR270C, strain vph1, hits give low values 0.165 | locus YOR290C, strain snf2, hits give low values 0.282 | locus YPL051W, strain arl3, hits give low values 0.168 | locus YPL078C, strain atp4, hits give low values 0.344 | locus YPL106C, strain sse1, hits give low values 0.491 | locus YPL240C, strain hsp82, hits give low values 0.497 | locus YPL256C, strain CLN2, hits give low values 0.228

— PubChem BioAssay AID1159580 (chemical genetic matrix, 2015)
